Bioassay records as filed in PubChem BioAssay.
Sampled rows, rich in hits. Any-hit rate of the full collection: about 21%.
Cycloheximide cs: counter-screen for Shiga toxin inhibitors: cycloheximide protein synthesis inhibition. max response, %. actives 12% (n = 300,000). cell reporter, cycloheximide protein synthesis inhibition counterscreen. AID 2314; in the data active = max response mostly above about 13%, no sharp cut-off; inactive = mostly below about 14%; note: read at 38.3 µM for the half of the compounds with a filed dose
Pf growth 96h: inhibits malaria parasite growth, 96 h; P. falciparum luciferase reporter growth, 96 h; Potency, µM (doses to about 28.7 µM), most hits filed as inhibitors; actives 6.9% (n = 320,000)
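96 h incubation, 37 C, 5% CO2, of luciferase-reporter P. falciparum-infected RBCs (2% hematocrit, 0.05% parasitemia final) with test compounds; endpoint luminescence.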
SARS PLpro yeast: blocks SARS-CoV papain-like protease in a yeast assay. S. cerevisiae expressing SARS-CoV PLpro, growth rescue. Potency, µM (doses to about 32.9 µM), most hits filed as activators. actives 0.19% (n = 330,000). AID 485353; calls by dose curve; note: nearly all actives have a fitted effect of over 55% in size
Shiga inhibitor: Shiga toxin inhibition. Vero cells, Shiga toxin protein synthesis inhibition reporter. inhibition, % at 38.7 µM. actives 9.2% (n = 290,000). AID 2315; in the data active = inhibition mostly above about 28%, no sharp cut-off; inactive = mostly below about 43%
Pf growth 48h: P. falciparum growth inhibition at 48 hours (one generation). actives 5.9% (n = 310,000). AID 504832. P. falciparum luciferase growth in erythrocytes, 48 h. Potency, µM (series often up to 28.7 µM), most hits filed as inhibitors
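Luciferase-expressing parasites in RBCs, 2% Hct / 0.1% parasitemia final; RPMI 1640 + 0.5% Albumax; 37 C, 5% CO2, one generation; luminescence read-out, lower signal = inhibition.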
NS1 function inh: inhibitors of influenza NS1 protein function; Potency, µM (highest dose often 46.1 µM); actives 0.4% (n = 270,000); calls by dose curve; note: actives are rising curves; nearly all actives have a fitted effect of over 50% in size
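In this qHTS, NS1 from influenza A is expressed in budding yeast, where it slows growth. Cells are switched from glucose to 2% galactose medium (pH 6.0, -URA), treated with compound, and growth recovery is read at OD600.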
A number is an active result; 0 = inactive; ? = inconclusive; - = not tested or not shown; [ ] = remark or other dose. Unless noted, calls come from the whole dose curve; as a rule, active = well fitted inhibition curve with a large enough effect; inconclusive = small, poorly fitted or top-dose-only effect, or another doubt; inactive = no such curve, though single readings can be large or run the other way.

SMILES	Cycloheximide cs	Pf growth 96h	SARS PLpro yeast	Shiga inhibitor	Pf growth 48h	NS1 function inh
Cc1ccccc1Nc1nc(N)nc(CSc2nc3ccccc3c(=O)n2C)n1	0	-	0	0	0	0
CCOc1ccccc1N1CC(C(=O)Nc2cc(Cl)ccc2C)CC1=O (stereo not given)	0	0	0	0	0	0
O=C(Cn1cnnn1)NCc1ccccc1	0	0	0	0	0	0
Clc1cccc(-c2cc3nc4c(c(N5CCN(c6cnccn6)CC5)n3n2)CCCC4)c1	38	0	0	37	2.1µM	0
COc1ccc(/C=N/OC(=O)Nc2ccc(Cl)cc2)c(OC)c1	25	0	0	0	0	0
CSc1nc(=S)n(-c2cc(C)ccc2C)c(C)c1C(C)=O	0	0	0	0	0	0
CCOC(=O)c1cn[nH]c1NC(=S)Nc1ccc(OC)cc1	0	0	0	0	0	0
Cc1cccc(Nc2nc(N)nc(CCl)n2)c1	61	9.3µM	0	77	?	0
COc1ccc(C2=NN(C(=O)CCC(=O)O)C(c3ccc(F)cc3)C2)cc1 (stereo not given)	0	14.7µM	0	0	0	0
CCc1ccc2c(c1)cc(CN(C(=S)Nc1cccc(C)c1)C1CC1)c1nnnn12	0	2.3µM	0	0	?	0
C[c-]1[c-](C)[c-](C)[c-](C)[c-]1C.[Fe].c1cc2nccc(N3CCCC3)[c-]2c1 (stereo not given)	0	?	0	0	?	0
O=c1c(-c2ccc(O)cc2)coc2cc(O)cc(O)c12	30.5	0	0	112.3	0	0
O=C(COC(=O)[C@@H]1CCCN1S(=O)(=O)c1ccccc1F)Nc1ccc(OC(F)F)cc1	0	0	0	0	0	-
Cc1noc(C)c1CSc1nnc2ccccn12	0	0	0	0	0	0
CCCCOC(=O)Nc1ccc(C(=O)OCCC)cc1	29	0	0	134	0	0
O=C(CSc1ccc(-c2cccc([N+](=O)[O-])c2)nn1)NCc1ccccc1	0	0	0	0	0	-
COc1ccc2[nH]c(=O)c(CN(Cc3ccccc3OC)Cc3nnnn3CC3CCCO3)cc2c1 (stereo not given)	0	0	0	0	?	0
O=C(Nc1cccnc1)c1sc(Nc2ccccc2F)nc1-c1ccccc1	0	0	0	0	0	-
COc1ccc(CN2CCn3nc(C(=O)NC(C)C)cc3C2=O)cc1	0	?	0	0	0	0
Cn1nnnc1Sc1ncnc2scc(-c3ccc(C#N)cc3)c12	-	1.9µM	0	-	4.7µM	-
c1ccc2c(N3CCOCC3)nc(-c3ccncc3)nc2c1	0	0	0	0	9.3µM	0
OCC1CCCCN1CC(O)COC(c1ccc(F)cc1)c1ccc(F)cc1 (stereo not given)	0	?	0	0	9.3µM	0
Cc1cc(/C=C2\NC(=O)N(Cc3ccc(Cl)cc3)C2=O)c(C)n1C	0	?	0	0	9.3µM	0
CN(C)c1ncc(S(=O)(=O)c2ccccc2)c(=O)[nH]1	0	0	0	0	0	0
CC(CC(=O)N(C)C1CCCCC1)S(=O)(=O)c1ccc2c(c1)NC(=O)CO2 (stereo not given)	0	7.4µM	0	0	0	0
SMILES	Cycloheximide cs	Pf growth 96h	SARS PLpro yeast	Shiga inhibitor	Pf growth 48h	NS1 function inh
O=C(CSc1nccn1-c1ccccc1)Nc1ccc2c(c1)OCO2	70	0	0	68	0	0
O=S(=O)(Nc1cc(S(=O)(=O)N2CCOCC2)ccc1NCC1CCCO1)c1ccccc1F (stereo not given)	-	0	0	-	0	-
COc1ccc(-c2cc(C(=O)NCC(C)C)no2)cc1	38	0	0	71	-	0
Cc1c(C#N)c(NC(=O)CCl)n(Cc2ccc(F)cc2)c1C	0	?	0	0	?	-
O=C(O)c1ccccc1Oc1ccc(Oc2ccccc2)cc1	7.5	?	0	0	0	0
Clc1ccc(Cl)c(OCc2cc(-c3ccccc3Cl)on2)c1	0	0	0	0	?	0
Clc1ccc(N/N=C/c2ccncc2)cc1Cl	38	1.2µM	0	60	2.3µM	0
COc1ccc2nc3sc(C(=O)NCc4cccs4)c(N)c3cc2c1	51	0	0	83	0	?
O=c1[nH]c2ccccc2nc1-c1ccccc1	26	0	0	50	0	0
O=C(Nc1ccccc1-c1ccccc1)c1ccco1	0	1.3µM	0	0	0	0
CCCC(=O)Nc1sc2c(c1C#N)CCCCC2	37	0	0	47	0	0
